Source: PubChem BioAssay
Shown are actives, neighbours in structure and some others; about 7.3% of the full set was active somewhere.
Tau FP inhib: inhibitors of human tau fibril formation; AID 1468; 280,000 compounds, 0.39% hits; K18 P301L tau heparin fibrillization, Alexa594 FP, 6 h; P10636; Potency, µM (doses to about 57.7 µM), for inactives: at the top dose activity, negative = inhibition, usual class: inhibitors; also: nearly all actives have a fitted effect of over 55% in size
Target sequence (P10636 561-689 P618L limits assumed): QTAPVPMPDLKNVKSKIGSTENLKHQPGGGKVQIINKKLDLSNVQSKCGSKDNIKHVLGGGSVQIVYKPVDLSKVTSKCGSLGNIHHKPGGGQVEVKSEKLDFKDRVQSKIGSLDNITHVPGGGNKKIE
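Read-out: fluorescence polarization of Alexa 594-labeled tau (0.24 uM), 555 nm excitation, 632 nm emission. Mixtures held 15 uM unlabeled K18 P301L, compound and 20 uM heparin, pH 7 acetate buffer, incubated 6 hr at 37 C.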
Gal4-VP16 FLuc: counter-screen for ROR gamma inhibitors: Gal4-VP16 reporter. Drosophila S2 Gal4-VP16 UAS-luciferase, luminescence, 20 h. Potency, µM (highest dose often 53.6 µM), inactives show top-dose activity, negative = inhibition, hits mostly inhibitors. 310,000 compounds, 3.5% hits;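 also: Gal4-VP16 expression switched on by copper sulfate through the metallothionein promoter; nearly all actives have a fitted effect of over 50% in size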
Tau ThT inhib: inhibitors of human tau fibril formation, thioflavin T binding. recombinant tau K18 P301L, heparin-induced fibrillization, ThT fluorescence. Potency, µM (doses to about 57.4 µM), without a hit: top-dose activity, negative = inhibition, most hits filed as inhibitors. 270,000 compounds, 2.1% hits; also: nearly all actives have a fitted effect of over 55% in size
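Heparin-induced fibrillization of the P301L-mutant K18 repeat-domain fragment of human tau was followed by ThT binding in quantitative high-throughput format.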
Tau fluor counter: counter-screen for tau fibril formation inhibitors; 280,000 compounds, 0.93% hits; Potency, µM (top dose mostly 57.7 µM), inactives show top-dose activity change, negative = decrease; AID 1463; tau K18 P301L Alexa594 fluorescence, heparin fibrillization; also: nearly all actives have a fitted effect of over 55% in size
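Human tau K18 P301L (15 uM unlabeled, 0.24 uM Alexa 594-labeled) in 100 mM sodium acetate pH 7 with 20 uM heparin, 6 hr at 37 C. ThT 30 uM added, 1 hr ambient; Alexa 594 FP and total fluorescence read at 555/632 nm.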
RORgamma inh: blocks mouse ROR gamma transcriptional activity; P51450; Drosophila S2 Gal4-RORgamma UAS-luciferase reporter, 20 h; Potency, µM (top dose mostly 53.6 µM), without a hit: at the top dose activity change, negative = inhibition, hits mostly inhibitors; 310,000 compounds, 5.4% hits; AID 2551; also: nearly all actives have a fitted effect of over 60% in size
Target sequence (P51450 whole entry, looked up, the tested form may be a part): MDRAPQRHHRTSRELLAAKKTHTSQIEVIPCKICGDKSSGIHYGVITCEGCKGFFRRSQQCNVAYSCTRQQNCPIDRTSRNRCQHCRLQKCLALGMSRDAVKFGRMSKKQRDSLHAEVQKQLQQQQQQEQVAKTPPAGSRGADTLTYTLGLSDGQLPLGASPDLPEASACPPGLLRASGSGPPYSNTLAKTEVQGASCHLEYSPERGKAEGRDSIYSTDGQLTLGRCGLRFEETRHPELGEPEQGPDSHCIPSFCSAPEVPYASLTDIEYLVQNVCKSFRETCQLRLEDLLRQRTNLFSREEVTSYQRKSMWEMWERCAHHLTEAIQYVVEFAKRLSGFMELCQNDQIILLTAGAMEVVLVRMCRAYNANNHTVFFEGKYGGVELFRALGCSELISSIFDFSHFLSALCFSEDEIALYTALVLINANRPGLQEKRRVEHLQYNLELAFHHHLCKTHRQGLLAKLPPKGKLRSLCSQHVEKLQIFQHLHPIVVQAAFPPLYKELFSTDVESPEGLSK
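In this cell-based reporter format, copper sulfate (700 uM final) drives Gal4–ROR gamma fusion expression from a metallothionein promoter in Drosophila Schneider cells; compounds preincubated 1 hr, reporter read after 20 hr at ambient temperature.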
Active calls of the source: *; [ ] = another dose, or the depositor's remark. Calls follow the shape of the dose curve; as a rule, active = well fitted curve in the direction sought with a large enough effect; inconclusive = small, poorly fitted or top-dose-only effect, or another doubt; inactive = no such curve, though single readings can be large; an effect the other way counts as inactive or inconclusive. % is scaled to controls: 0 for no effect and ±100 for the full control effect; potency is read from the fitted curve at half-maximal effect.

C/C(=N\Nc1ccc(S(N)(=O)=O)cc1[N+](=O)[O-])c1ccc2c(c1)OCO2 was read as Tau FP inhib -1%, Gal4-VP16 FLuc 11µM*, Tau ThT inhib 3.5µM*, Tau fluor counter inconclusive and RORgamma inh inconclusive.
For COc1ccc(CCn2c(C)cc(C(=O)CCl)c2C)cc1OC the results were Tau FP inhib 1%, Gal4-VP16 FLuc 20µM*, Tau ThT inhib inconclusive, Tau fluor counter -7% and RORgamma inh 11µM*.
For COc1ccc(/C=N/NC(=O)C2C3CCCCC32)cc1OC (configuration not stated) the results were Tau FP inhib 1%, Gal4-VP16 FLuc 12%, Tau ThT inhib -6%, Tau fluor counter -6% and RORgamma inh 1%.
Screening O=C(N/N=C/c1cccc(Br)c1)c1ccc(Cn2cc(Br)cn2)o1 returned Tau FP inhib -2%, Gal4-VP16 FLuc -2%, Tau ThT inhib inconclusive, Tau fluor counter -21% and RORgamma inh inconclusive.
Screening Cc1ccc2nc(SCC(=O)Nc3ccc(F)c([N+](=O)[O-])c3)[nH]c2c1 returned Tau FP inhib -9%, Gal4-VP16 FLuc -18%, Tau ThT inhib inconclusive, Tau fluor counter 28µM*[quencher] and RORgamma inh -6%[10 µM].
Screening O=C1N/C(=N\N=C\c2cccs2)SC1Cc1ccc(Cl)cc1 (configuration not stated) returned Tau FP inhib inconclusive, Gal4-VP16 FLuc 0.63µM*, Tau ThT inhib -5%, Tau fluor counter -13% and RORgamma inh 1.1µM*.
Screening COc1cc(/C=N/NC(=S)Nc2cccc(S(=O)(=O)N(C)C)c2)ccc1O returned Tau FP inhib 2%, Gal4-VP16 FLuc 3.5µM*, Tau ThT inhib inconclusive, Tau fluor counter inconclusive and RORgamma inh 3.5µM*.
Screening O=C(NCCn1cc(SCc2ccc(C(F)(F)F)cc2)c2ccccc21)c1cccs1 returned Tau FP inhib -14%, Tau ThT inhib inconclusive and Tau fluor counter 5.6µM*[quencher].
For N=C1/C(=C\c2coc3ccccc3c2=O)C(=O)N=C2SC(c3ccncc3)=NN12 the results were Tau FP inhib inconclusive, Gal4-VP16 FLuc 4%, Tau ThT inhib 13µM*, Tau fluor counter -24% and RORgamma inh 25%.
Screening O=C(O)c1ccccc1/C=N/NC(=S)NC1CCCCC1 returned Tau FP inhib 10%, Gal4-VP16 FLuc -1%, Tau ThT inhib 2%, Tau fluor counter 9% and RORgamma inh -40%.
Screening Cc1c(C(=O)NC(=S)Nc2ccc(N3CCOCC3)cc2)cccc1[N+](=O)[O-] returned Tau FP inhib -3%, Gal4-VP16 FLuc -14%, Tau ThT inhib -15%, Tau fluor counter -19% and RORgamma inh 8.9µM*.
COc1ccc(-n2c(-c3ccccc3)c[n+]3c2CCC3)cc1 was read as Tau FP inhib -5%, Gal4-VP16 FLuc inconclusive, Tau ThT inhib 9%, Tau fluor counter 6% and RORgamma inh inconclusive.
For COc1ccc(C(=O)NNC(=O)C2CCCO2)cc1 (configuration not stated) the results were Tau FP inhib 6%, Gal4-VP16 FLuc 2%, Tau ThT inhib -1%, Tau fluor counter -5% and RORgamma inh -4%.
For COc1ccc(Cc2nc3ccc(C(=O)N4CCOCC4)cc3o2)cc1 the results were Gal4-VP16 FLuc 4% and RORgamma inh -19%.
Screening O=C(N/N=C/c1ccc(N2CCCCC2)o1)C(O)(c1ccccc1)c1ccccc1 returned Tau FP inhib inconclusive, Gal4-VP16 FLuc 13µM*, Tau ThT inhib inconclusive, Tau fluor counter -24% and RORgamma inh 11µM*.
Screening C/C(=N/NC(=O)c1cc(-c2cccc([N+](=O)[O-])c2)n[nH]1)c1cccc(O)c1 returned Tau FP inhib -2%, Gal4-VP16 FLuc -8%, Tau ThT inhib inconclusive, Tau fluor counter -18% and RORgamma inh 0%.
For Cc1ccc2nc(/C(C#N)=C/c3ccccc3C(=O)O)[nH]c2c1 the results were Gal4-VP16 FLuc -11% and RORgamma inh -7%.
Screening Cc1cc(C)c(O)c(NC(=S)NC(=O)Cc2ccccc2)c1 returned Gal4-VP16 FLuc 5.6µM* and RORgamma inh 10µM*.
COCCNC(=O)Cn1cc(C(=S)N2CCOCC2)c2ccccc21 was read as Tau FP inhib -3%, Gal4-VP16 FLuc 2%[10 µM], Tau ThT inhib 3%, Tau fluor counter 6% and RORgamma inh -18%.
For O=C(CCNC(=O)N1CCn2c1nc1ccccc12)NCc1ccccc1 the results were Gal4-VP16 FLuc -3% and RORgamma inh -5%.
`C#CCOC(=O)c1ccccc1C(=O)OCC#C` gave Tau FP inhib 7%, Gal4-VP16 FLuc -10%, Tau ThT inhib -6%, Tau fluor counter 3% and RORgamma inh 5%.
`Clc1ccc(CCNc2ncnc3nc[nH]c23)cc1` gave Tau FP inhib 12%, Gal4-VP16 FLuc 11µM*, Tau ThT inhib -1%, Tau fluor counter 2% and RORgamma inh -22%.
`CCOc1ccc(-c2c(C(=O)N/N=C/c3c[nH]c4ccccc34)nnn2-c2nonc2N)cc1` gave Gal4-VP16 FLuc 3.2µM* and RORgamma inh inconclusive.
`COc1ccc(/C=c2\s/c(=C/C(=O)c3ccc(C)cc3)[nH]c2=O)cc1OC` gave Tau FP inhib -21%, Gal4-VP16 FLuc inconclusive, Tau ThT inhib inconclusive, Tau fluor counter inconclusive and RORgamma inh 13µM*.
Screening CC(=O)c1ccc(NC(=S)NC2CCCC(C)C2C)cc1 (configuration not stated) returned Tau FP inhib -4%, Gal4-VP16 FLuc inconclusive, Tau ThT inhib 6%, Tau fluor counter -22% and RORgamma inh 5µM*.
Screening CCOC(=O)CNC(=O)Cn1cnc2c(oc3ccccc32)c1=O returned Gal4-VP16 FLuc -11% and RORgamma inh 16%.
For Cc1ccc(NC(=O)NCCc2c(C)nn(C)c2C)cc1Cl the results were Tau FP inhib -2%, Tau ThT inhib -17% and Tau fluor counter -21%.
Screening Cc1c(C(=O)N2CCOCC2)sc(NC(=O)CCl)c1C#N returned Gal4-VP16 FLuc inconclusive and RORgamma inh 13µM*.
Cc1ccc(C)c(Cn2c3ccccc3c3cnn(CC(=O)NCc4ccccc4)c(=O)c32)c1 was read as Tau FP inhib -16%, Tau ThT inhib inconclusive and Tau fluor counter 11%.
N/C(=N\c1nc2ccccc2o1)NC(=O)c1ccc(F)cc1 was read as Tau FP inhib inconclusive, Gal4-VP16 FLuc 5.6µM*, Tau ThT inhib -12%, Tau fluor counter -13% and RORgamma inh 2.5µM*.
Screening Cc1cccc(NC(=O)Cn2c(O)c(N=NC(N)=S)c3ccccc32)c1 returned Tau FP inhib -6%, Gal4-VP16 FLuc inconclusive, Tau ThT inhib inconclusive, Tau fluor counter inconclusive and RORgamma inh inconclusive.
Screening N#Cc1cc2c(N)c(C(=O)Nc3ccccc3)sc2nc1N returned Tau FP inhib 16%, Gal4-VP16 FLuc -14%, Tau ThT inhib 7.9µM*, Tau fluor counter inconclusive and RORgamma inh -6%.
`Cc1cc(C)n(-c2ncc3c(n2)N(CCO)CCOC3=O)n1` gave Tau FP inhib -2%, Gal4-VP16 FLuc 4%, Tau ThT inhib -8%, Tau fluor counter -6% and RORgamma inh 4%.
